# Screens (PubChem BioAssay)
# Compounds with a hit are over-represented: about 1.1% of the library has one in this group of screens.
# NR5A2 inv ag – NR5A2 inverse agonism in reporter assay; AID 602396; 0.13% of 360,000 active; inhibition, % at 3.6 µM; HEK293T StAR-luciferase reporter, LRH-1 transfected, 24 h; O00482;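 active means inhibition above the mean inhibition of all tested compounds plus 3 SD, cut at about 73% in these data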;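 further: 0% = DMSO wells and 100% = reporter-only cells lacking LRH-1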
# GalR3 antag – blocks the human galanin receptor 3. O60755. HEK293 GalR3-CNG cAMP membrane potential fluorescence; galR3 body fused to GalR1 C-terminus. inhibition, % at 3 µM. 0.44% of 360,000 active. AID 651719;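 active means inhibition above the screen-wide average plus 3 SD, cut at about 13% in these data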;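 further: forskolin and galanin both at EC90 stimulate the cells; cAMP rise reported by CNG channel membrane potential dye signal; 0% = forskolin plus galanin with DMSO and 100% = forskolin alone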
# Target sequence (O60755 1-299 limits assumed): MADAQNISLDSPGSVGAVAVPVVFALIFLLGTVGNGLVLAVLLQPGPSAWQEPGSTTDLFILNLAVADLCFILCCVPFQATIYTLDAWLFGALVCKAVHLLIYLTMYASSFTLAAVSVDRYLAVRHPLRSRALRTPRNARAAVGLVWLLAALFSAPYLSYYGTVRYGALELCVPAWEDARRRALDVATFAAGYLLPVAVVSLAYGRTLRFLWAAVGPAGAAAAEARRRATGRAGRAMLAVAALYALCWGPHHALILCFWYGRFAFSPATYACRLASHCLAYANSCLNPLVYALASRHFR
# NCOA1 inh – inhibitors of human steroid receptor coactivator 1 (SRC1) | HEK293 GAL4-SRC1 luciferase reporter, luminescence | inhibition, % at 3.6 µM | 0.12% of 360,000 active;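 active means inhibition above the campaign mean plus 3 SD, with each screening campaign given its own cutoff, cut at about 60% in these data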;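 further: 0% = DMSO treated cells and 100% = gossypol at 36 µM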
# NCOA3 inh – inhibits human SRC3 coactivator; Q9Y6Q9; HEK293 GAL4-SRC3 luciferase reporter, luminescence; inhibition, % at 3.6 µM; 0.17% of 360,000 active; AID 588352;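 active means inhibition above a per-campaign cutoff, the mean of all compounds plus 3 SD, cut at about 60% in these data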;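 further: 0% = DMSO-treated cells and 100% = gossypol-treated cells at 36 µM; higher means less SRC3-driven luciferase light from the GAL4 reporter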
# SRC2 inh – human SRC2 (NCOA2) inhibition; Q15596; HEK293 GAL4-SRC2 luciferase reporter, luminescence; inhibition, % at 9 µM; 0.17% of 370,000 active; AID 651957;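 active means inhibition above the mean inhibition of all tested compounds plus 3 SD, set per campaign, cut at about 52% in these data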;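 further: 0% = DMSO treated cells and 100% = cells given Gossypol at 36 µM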
# COUP-TFII inh – inhibitors of human COUP-TFII (NR2F2); inhibition, % at 8.6 µM; P24468; HEK293T NGFI-A luciferase reporter, luminescence; AID 686940; 0.7% of 370,000 active;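 active means inhibition above a per-plate cutoff, mean inhibition of test wells between control levels plus 3 SD, cut at about 38% in these data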;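 further: cells cotransfected with COUP-TFII expression vector driving the NGFI-A reporter; 0% = median of COUP-TF2 test wells and 100% = reporter-only cells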
# VP16 Luc counter – inhibits VP16 reporter, flagging COUP-TFII antagonist hits; shares compounds with COUP-TFII inh; HEK293 Gal4-VP16 luciferase reporter, luminescence; 25% of 2,500 active; AID 687007; inhibition, % at 8.5 µM; in the data active means inhibition above about 13%
# NR2F2 inh conf – confirmation of human COUP-TFII (NR2F2) inhibitors | shares compounds with COUP-TFII inh | HEK293 NGFI-A luciferase reporter, luminescence | inhibition, % at 8.5 µM | 45% of 2,500 active | AID 687008;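 active means mean inhibition over three repeats above a set limit taken from the earlier primary screen, cut at about 38% in these data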;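 further: 100% = cells given the luciferase reporter alone without the COUP-TF2 vector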
# Numbers without * were called inactive; nt = no result given.
SMILES,NR5A2 inv ag,GalR3 antag,NCOA1 inh,NCOA3 inh,SRC2 inh,COUP-TFII inh,VP16 Luc counter,NR2F2 inh conf
CCCCOc1ncnc2c1[nH]c1ccc(OCC)cc12,-21,-6,-6,2,-17,-15,nt,nt
O=C(NCCN1CCC(Cc2ccccc2)CC1)C1CCCN(S(=O)(=O)c2cccs2)C1 (stereo not drawn),nt,nt,nt,nt,13,47*,-1,6
COc1ccccc1N1CCN(C(=O)CCC(=O)N2CCN(c3ccc(F)cc3)CC2)CC1,1,-8,16,13,14,40*,-4,5
COc1ccc(NS(=O)(=O)c2cccc(C(=O)N/N=C/c3cccs3)c2)cc1,11,-4,-24,2,-16,5,nt,nt
CCN(CC)S(=O)(=O)c1cccc(NC(=O)/C=C/c2ccc([N+](=O)[O-])cc2)c1,12,-12,12,-3,11,17,nt,nt
CCC1CSC(Nc2ccc(C(=O)/C=C/c3ccc(OC)c(OC)c3)cc2)=N1 (stereo not drawn),-5,-10,-2,16,36,61*,-7,33
CCCNC(=O)C1CCN(S(=O)(=O)c2ccc(-c3nn[nH]n3)cc2)CC1,7,-10,-6,-1,-18,-9,nt,nt
COCCOc1ccc(C(F)(F)F)cc1N,3,-2,14,18,31,-6,nt,nt
CCN(CC)c1ccc(/C=N/NC(=O)c2cccc(S(=O)(=O)N3CCOCC3)c2)cc1,24,-4,-3,-15,2,-10,nt,nt
CCOC(=O)N1CCC(NC(=O)C2CCCN(Cc3nc(-c4ccc(CC)cc4)oc3C)C2)CC1 (stereo not drawn),31,11,4,38,19,54*,0,45*
COc1ccc(-c2coc3c(C(=O)NCc4ccc(F)c(F)c4)cccc23)c(C)c1,19,-8,8,-22,6,47*,7,28
COc1ccc(N2C(=O)CC(NCc3ccncc3)C2=O)cc1 (stereo not drawn),18,7,4,-10,1,6,nt,nt
O=C(c1ccc(Cl)c(S(=O)(=O)N2CCc3ccccc32)c1)N1CCN(c2ccccc2O)CC1,5,-4,0,-15,23,0,nt,nt
Cc1c(C(=O)NCc2ccc3c(c2)OCCO3)sc(=O)n1Cc1ccc(S(=O)(=O)N(C)C)cc1,26,-2,16,18,-8,45*,5,14
O=C1CC(N2CCN(c3ccccn3)CC2)C(=O)N1c1ccc(Cl)cc1 (stereo not drawn),-4,-3,1,-3,17,10,nt,nt
O=C(Nc1cccc(S(=O)(=O)N2CCCCC2)c1)c1ccccc1NS(=O)(=O)c1ccc(F)cc1,-9,-5,20,10,10,13,nt,nt
C=CCOc1ccc(CN(C)C(=O)c2ccc(CNS(=O)(=O)c3ccc(C)c(C)c3)cc2)cc1,11,-5,-10,14,30,41*,0,29
CC1(C(=O)NS(=O)(=O)c2ccc(F)cc2F)CCN1C(=O)C1(c2ccc(Cl)cc2)CCC1 (stereo not drawn),7,-7,-22,3,2,-5,nt,nt
CCOC(=O)C1CCN(c2ncnc3c2[nH]c2cccc(OC)c23)CC1,-6,-4,-6,3,-18,-5,nt,nt
C/C(CC(C)(C)C1CCCCC1)=N\NC(N)=S,70,-3,41,62*,40,59*,17*,64*
Cc1cc(=O)oc2cc(O)cc(O)c12,13,-1,9,1,11,-5,nt,nt
O=C(CSc1ncnc2ccccc12)Nc1ccc2c(c1)OCCO2,-7,0,-14,-3,12,-16,nt,nt
O=C(CN1CCN(Cc2ccc(Cl)cc2)C1=O)NCCCN1CCN(c2ccc(F)cc2)CC1,24,-7,9,31,15,56*,1,13
COc1ccc(NC(=O)CSc2ccccn2)cc1OC,-8,0,-2,-4,-1,-4,nt,nt
COc1ccc(CN2CCN(Cc3ccc4ccccc4c3)CC2)cc1OC,7,-7,19,-8,33,41*,10,30
COc1ccccc1-c1ncn(Cc2cccc(-c3ccccc3)c2)c1CC(C)C,-5,-7,nt,nt,22,19,nt,nt
